# Source: PubChem (NMMLSC)
# VLA-4 inh: inhibition in human VLA-4 binding assay, primary screen, VLA-4 allosteric modulator project, MLPCN library, flow cytometry, VLA-4 expressing cells | Integrin alpha-4 (Homo sapiens), P13612 | ligand binding flow cytometry | inhibition, % (about 7 µM as worked out from the volumes in the protocol) | hit rate 0.2% among 330,000 | AID 2557, 2010; in the data active = inhibition above about 50%
# Target sequence (P13612 whole entry, looked up): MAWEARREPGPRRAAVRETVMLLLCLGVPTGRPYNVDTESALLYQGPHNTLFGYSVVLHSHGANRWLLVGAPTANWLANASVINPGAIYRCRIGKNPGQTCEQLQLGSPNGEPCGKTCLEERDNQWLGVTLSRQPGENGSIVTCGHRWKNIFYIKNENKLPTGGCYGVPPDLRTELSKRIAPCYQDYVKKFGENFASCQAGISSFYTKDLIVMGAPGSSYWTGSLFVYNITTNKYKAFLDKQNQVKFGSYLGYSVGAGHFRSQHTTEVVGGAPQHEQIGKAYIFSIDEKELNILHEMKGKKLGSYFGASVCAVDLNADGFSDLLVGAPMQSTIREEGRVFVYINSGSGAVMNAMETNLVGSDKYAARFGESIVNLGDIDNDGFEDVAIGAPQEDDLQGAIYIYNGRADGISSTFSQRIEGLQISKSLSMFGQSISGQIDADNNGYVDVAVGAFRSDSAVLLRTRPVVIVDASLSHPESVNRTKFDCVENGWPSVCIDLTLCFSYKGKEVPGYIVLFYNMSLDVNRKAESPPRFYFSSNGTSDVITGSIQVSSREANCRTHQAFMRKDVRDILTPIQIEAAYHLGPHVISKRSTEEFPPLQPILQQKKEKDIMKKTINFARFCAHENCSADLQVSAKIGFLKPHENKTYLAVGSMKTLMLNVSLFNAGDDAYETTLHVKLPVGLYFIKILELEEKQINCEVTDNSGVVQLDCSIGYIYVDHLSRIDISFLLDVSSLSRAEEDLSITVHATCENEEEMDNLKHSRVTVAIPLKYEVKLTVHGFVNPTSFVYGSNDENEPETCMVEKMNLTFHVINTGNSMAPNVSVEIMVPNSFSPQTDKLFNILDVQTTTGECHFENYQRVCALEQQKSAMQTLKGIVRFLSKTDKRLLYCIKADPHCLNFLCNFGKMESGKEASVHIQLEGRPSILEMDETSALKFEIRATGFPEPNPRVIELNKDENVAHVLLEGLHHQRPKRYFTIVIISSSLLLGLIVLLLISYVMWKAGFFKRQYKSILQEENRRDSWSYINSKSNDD
# MEKK2mut PB1 HTS: MEK5 binding signal on mutant MEKK2 PB1, primary screen, biochemical, multiplex bead flow cytometry, Alexa488-MEK5. Alexa488-MEK5 binding to MEKK2 mutant. percent response, % at 10 µM. hit rate 0.35% among 290,000. AID 1530, 2009; in the data active = percent response above about 24%, passing the limit was not always enough
# MEKK3 PB1 HTS: modulators of MEKK3-MEK5 PB1 binding, primary screen, biochemical, wildtype MEKK3, multiplex bead flow cytometry, Alexa488-MEK5; Mitogen-activated protein kinase kinase kinase 3 (Homo sapiens), Q99759; bead-based flow cytometry, Alexa488-MEK5 binding to MEKK3; actives lie on both sides; 0 = blocked by unlabeled MEK5, 100 = vehicle; binding response (% of control), % at 10 µM; hit rate 1.4% among 290,000; AID 1529, 2009;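 active = binding response more than 3 SD above or below the average of its plate-row segment, actives on both sides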;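 also: Alexa488 bead fluorescence after subtracting the streptavidin-only scavenger bead signal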
# MEKK2wt PB1 HTS: modulators of MEK5 binding to wildtype MEKK2, primary screen, biochemical, multiplex bead flow cytometry, Alexa488-MEK5. Alexa488-MEK5 binding to MEKK2 WT; actives lie on both sides. binding response (% of control), % at 10 µM. Mitogen-activated protein kinase kinase kinase 2 (Homo sapiens), Q9Y2U5. hit rate 1.1% among 290,000; in the data active = binding response below about 67% or above about 130%
# MEKK2wt confirm: modulators of MEK5 binding to wildtype MEKK2, confirmation, biochemical, single concentration, multiplex bead flow cytometry; shares compounds with MEKK3 PB1 HTS; Alexa488-MEK5 binding to MEKK2 WT; actives lie on both sides; binding response (% of control), % at 10 µM; hit rate 2.4% among 5,900; in the data active = binding response below about 16% or above about 210%; inactive = in between
# MEKK2mut-MEK5: mutant MEKK2 PB1-MEK5 binding signal retest – biochemical, single concentration, multiplex bead flow cytometry, confirmation; shares compounds with MEKK3 PB1 HTS; Alexa488-MEK5 binding to MEKK2 mutant; percent response, % at 10 µM; hit rate 2% among 5,900; in the data active = percent response mostly above about 71%, no sharp cut-off; inactive = mostly below about 38%;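 also: higher means compound restores mutant binding toward wildtype level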
# MEKK3 confirm: MEKK3 wild-type PB1 binding to MEK5, inhibitors, confirmation, biochemical, bead multiplex flow cytometry, single concentration, wildtype. AID 1894, 2009. binding response (% of control), % at 10 µM. shares compounds with MEKK3 PB1 HTS. Alexa488-MEK5 binding to MEKK3; hits give low values. hit rate 1.8% among 5,900;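 active = binding response below 72% of control, or above a set upper limit, though filed actives all read lower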;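 also: lower values mean stronger disruption of MEK5 binding to MEKK3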
# Numbers stand for hits; 0 = inactive; - = not tested or not shown; [ ] = another dose, or the depositor's remark. In the library only some 2.2% were active in any assay of this set; here they are far more common.
SMILES,VLA-4 inh,MEKK2mut PB1 HTS,MEKK3 PB1 HTS,MEKK2wt PB1 HTS,MEKK2wt confirm,MEKK2mut-MEK5,MEKK3 confirm
CCOc1ccc(NC(=O)CCC(=O)Oc2ccc(C)cc2)cc1,0,0,0,0,-,-,-
CCOC(=O)c1cc(CC)sc1NC(=O)c1ccc(N2C(=O)CCC2=O)cc1,0,0,0,0,-,-,-
COc1cccc(CNCc2ccc(OC)cc2OC)c1,0,0,0,0,-,-,-
CCOC(=O)c1c(C)n(C)c2ccc(OC(=O)c3ccc([N+](=O)[O-])cc3)cc12,0,0,138.0,0,0,0,0
O=C(NCC1CCN(Cc2ccc(F)cc2)CC1)C1CCCN(c2ncnc3c2nc2n3CCCCC2)C1 (configuration not stated),0,0,0,0,-,-,-
COc1ccc(/C=C/C(=O)NCC(=O)N/N=C/c2cc(Br)ccc2OC)cc1,0,91,0,0,0,0,0
Cc1c(C)n(Cc2ccc(F)cc2)c2ccc(C(=O)NCCN3CCOCC3)cc12,0,0,0,0,-,-,-
Cc1cc(C2=NNC(=NC3CC3)SC2)c(C)n1-c1c(C)n(C)n(-c2ccccc2)c1=O,0,0,0,0,-,-,-
COc1cccc(C2CC(=O)Nc3cc4c(cc32)CCC4)c1 (configuration not stated),0,0,0,0,-,-,-
O=C(CSc1nnc(-c2c[nH]c3ccccc23)o1)N1c2ccccc2CCc2ccccc21,0,0,0,0,-,-,-
CC(C)(C)c1ccc(C(=O)N/C(=C\c2ccco2)C(=O)O)cc1,0,0,0,0,-,-,-
COC(=O)c1c(NC(=S)NN2CCN(C)CC2)sc2c1CCC(C)C2 (configuration not stated),0,0,0,163.0,0,0,0
CC1CCC(NC(=O)CN2C(=O)c3ccccc3S2(=O)=O)CC1 (configuration not stated),0,-,-,-,-,-,-
CC(=O)c1c(C)[nH]c(C(=O)COC(=O)c2ccc(C)s2)c1C,0,-,-,-,-,-,-
Cc1ccc(S(=O)(=O)N2CCN(CC(=O)N/N=C/C=C/c3ccccc3)CC2)cc1,0,0,138,0,0,0,0
CC(C)(C)CN1CCC(Oc2cccc(C(=O)NCCCOc3cccnc3)c2)CC1,0,0,0,0,-,-,-
Cn1cccc2[nH]c(=O)nc1-2,0,0,0,0,-,-,-
Cc1cc(C)c(OCCCCCNCCO)c(C)c1,0,0,12.0[inhibitor],22.0[inhibitor],0,0,0
COc1ccc(C2c3ccc4ccccc4c3Oc3ncn(CCN4CCOCC4)c(=N)c32)cc1 (configuration not stated),0,0,0,179,0,0,0
Cc1ccccc1C(=O)Nc1nc2c(C)csc2c(=O)s1,0,0,128.0,0,0,0,0
CC(C)(C)n1nnnc1C(c1cccnc1)N(Cc1ccccc1)Cc1cccs1 (configuration not stated),0,0,2.0[inhibitor],2.0[inhibitor],0,0,0
Cc1ccc(SCc2nc3ccccc3[nH]2)cc1,0,0,2.0[inhibitor],2.0[inhibitor],0,0,0
COC(=O)c1ccc(NS(=O)(=O)N(C)C)cc1,0,0,0,0,-,-,-
COc1ccc(-c2oc3ncnc(NCCN4CCOCC4)c3c2-c2ccc(OC)cc2)cc1,0,0,0,0,-,-,-
COc1cc(Cl)c(C)cc1NC(=O)CN(C)C1CCS(=O)(=O)C1 (configuration not stated),0,-,-,-,-,-,-
SMILES,VLA-4 inh,MEKK2mut PB1 HTS,MEKK3 PB1 HTS,MEKK2wt PB1 HTS,MEKK2wt confirm,MEKK2mut-MEK5,MEKK3 confirm
CCOC(=O)Cn1nc(C)n(-c2cccc(Cl)c2)c1=O,0,0,0,0,-,-,-
O=C(NCC1CCCO1)c1ccccc1NS(=O)(=O)c1ccc(F)cc1 (configuration not stated),0,-,-,-,-,-,-
CC1CC1C(=O)OCC(=O)Nc1ccc(N=Nc2ccccc2)cc1 (configuration not stated),0,0,136,0,0,0,0
CN1CCN(C(=O)/C(=C/c2cccs2)NC(=O)c2cccs2)CC1,0,0,72.0[inhibitor],0,0,0,0
Cc1ccc2cc(C#N)c(N3CCCN(C(=S)NCCCN(C)C)CC3)nc2c1,0,0,0,0,-,-,-
CC1c2ccccc2N(NC(=O)Cc2ccccc2)C1C (configuration not stated),0,0,135.0,0,0,0,0
COC(=O)c1cc2c(N)c(C(=O)c3ccccc3)sc2nc1C(OC)OC,0,0,0,0,-,-,-
CCOc1cc(N2CCCC2)ccc1[N+](=O)[O-],0,0,133,0,0,0,0
Cc1cccc(NCc2ccc(N(C)C)cc2)n1,0,0,0,0,-,-,-
Cc1ccc(CNC(=O)C2CCCN2C(=O)Nc2ccccc2)cc1 (configuration not stated),0,0,0,0,-,-,-
CCOc1cc(CNCCCN2CCOCC2)cc(Br)c1OCC(=O)Nc1cccc(C(F)(F)F)c1,0,31.0,0,162.0,0,0,0
O=C(CN1CCSC1=O)N1CCN(S(=O)(=O)c2ccccc2)CC1,0,-,-,-,-,-,-
CC(C)COC(=O)c1ccc(N2C(=O)c3ccccc3C2=O)cc1,0,0,5.0[inhibitor],7.0[inhibitor],0,0,0
O=C(O)CSc1nnc(-c2cccc(S(=O)(=O)N3CCOCC3)c2)n1-c1cccc(Cl)c1,0,0,0,0,-,-,-
O=C(CN1CC(c2ccccc2)CC1=O)N/N=C/c1cc(Br)ccc1O (configuration not stated),0,0,141,0,0,0,0
O=C(Nc1ccc(C(=O)N2CCCC2)cc1)c1ccc(F)cc1Cl,0,0,0,0,-,-,-
COc1cc(CN(C)CC2CCCN(CCc3cccc(C(F)(F)F)c3)C2)ccc1O (configuration not stated),0,28,0,156,0,0,0
O=C(O)CC1(CC(=O)NCc2ccc(C(F)(F)F)cc2)CCCCC1,0,0,128,0,0,0,0
O=C(c1ccc2c(c1)OCCO2)N1CCCCC1,0,0,0,0,-,-,-
C=CCOc1cccc(C2/C(=C(\O)c3ccc4c(c3)OCCO4)C(=O)C(=O)N2CCN2CCOCC2)c1 (configuration not stated),0,0,0,0,-,-,-
CCSc1nnc(NC(=O)C2CCN(C(=O)c3ccc(F)cc3)CC2)s1,0,-,-,-,-,-,-
Cc1cc(N/N=C/c2ccc(Cl)cc2Cl)nc(NCc2ccccc2)n1,0,0,0,161,0,0,0
CCn1c(SCC(=O)O)nnc1-c1ccccc1OC,0,0,0,0,-,-,-
